# The supplement of paper PMC10105736
# A number with no mark means an inactive call.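 Rule for the calls: active = MAPPIT score above the 99th percentile of random reference set scores in the same batch; inactive = at or below it.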
# B1: Rel (protein)
# chain: MNMNQYYDLDNGKNVMFMNDASSTSGYSSSTSPNSTNRSFSPAHSPKTMELQTDFANLNLPGGNSPHQPPMANSPYQNQLLNNGGICQLGATNLINSTGVSFGVANVTSFGNMYMDHQYFVPAPATVPPSQNFGYHQNGLASDGDIKHVPQLRIVEQPVEKFRFRYKSEMHGTHGSLNGANSKRTPKTFPEVTLCNYDGPAVIRCSLFQTNLDSPHSHQLVVRKDDRDVCDPHDLHVSKERGYVAQFINMGIIHTAKKYIFEELCKKKQDRLVFQMNRRELSHKQLQELHQETEREAKDMNLNQVRLCFEAFKIEDNGAWVPLAPPVYSNAINNRKSAQTGELRIVRLSKPTGGVMGNDELILLVEKVSKKNIKVRFFEEDEDGETVWEAYAKFRESDVHHQYAIVCQTPPYKDKDVDREVNVYIELIRPSDDERSFPALPFRYKPRSVIVSRKRRRTGSSANSSSSGTESSNNSLDLPKTLGLAQPPNGLPNLSQHDQTISEEFGREKHLNEFIASEDFRKLIEHNSSDLEKICQLDMGELQHDGHNRAEVPSHRNRTIKCLDDLFEIYKQDRISPIKISHHKVEKWFIEHALNNYNRDTLLHEVISHKKDKLKLAIQTIQVMNYFNLKDVVNSTLNADGDSALHVACQQDRAHYIRPLLGMGCNPNLKNNAGNTPLHVAVKEEHLSCVESFLNGVPTVQLDLSLTNDDGLTPLHMAIRQNKYDVAKKLISYDRTSISVANTMDGNNALHMAVLEQSVELLVLILDAQNENLTDILQAQNAAGHTPLELAERKANDRVVQLLKNVYPEKGELAMTWIPCKVKEEIDSSSDESSDAGQLEIKSEEMDIETKDEDSVELDLSSGPRRQKDESSRDTEMDNNKLQLLLKNKFIYDRLCSLLNQPLGHGSDPQDRKWMQLARQTHLKQFAFIWLGAEDLLDHVKRKGASVEFSTFARALQAVDPQAYALLVNPT
# B2: Mtap (protein)
# chain: MITIKCKDTNLDPLPVKIGIIGGSGLDDPDILEQRQERVVETPYGEPSDALIEGEINGVQCVLLARHGRKHDIMPSNVNYRANIWALRDVGCTHLIVSTACGSLREEIKPGNLVVPHDFIDRTTKRLQTFYDGKAQSPRGVCHLPMFPAFSERTRNILLQAAKELEIPAHDKATIVTIEGPRFSSRSESHMFRQWGGDLINMTTCPEVVLAKEAGLLYGSVAIATDYDCWRMGCEGVNVQDVLRTFAENVIKVKKILVNAVGRIAKEDWSEDILNAKQCVCNNTMSGAM
# B3: Mlf (protein)
# chain: MSLFGALMGDFDDDLGLMNNHMNHTMNAMNMQMRSMNRLMNSFMPDPFMQVSPFDQGFQQNALMERPQMPAMPAMGLFGMPMMPNFNRLLNADIGGNSGASFCQSTVMTMSSGPDGRPQIYQASTSTKTGPGGVRETRRTVQDSRTGVKKMAIGHHIGERAHIIEKEQDMRSGQLEERQEFINLEEGEAEQFDREFTSRASRGAVQSRHHAGGMQAIMPARPAAHTSTLTIEPVEDDDDDDDDCVIQEQQPVRSSAGRHYSSAPTAPQNSGNIATAAAPTPTSSPTTYDTSNGNNNNYVSSRRSYLRNGHGHSLATPRRPLRTPPSSPLATVSTSPSIHPHPYAANPRRQQRAVKHFHTEDEAASSYKAVKRGKKK
# B4: lok (protein)
# chain: MARDTQGTQGTQSQASNIWTQVESQPMEKIVWGRLYGKNIKIKSLGTSSKYRIIYTHSSFSVDLNNDEFTAGRGEANDLILTLNDLPEKILTRISKVHFIIKRANCELTNPVYIQDLSRNGTFVNNEKIGTNRMRILKNDDVISLSHPTYKAFVFKDLSPNESIGLPEEINKTYYVNRKLGSGAYGLVRLVYDTRTCQQFAMKIVKKNMLSGARPSTNFSDPDRVLNEAKIMKNLSHPCVVRMHDIVDKPDSVYMVLEFMRGGDLLNRIISNKLLSEDISKLYFYQMCHAVKYLHDRGITHRDLKPDNVLLETNDEETLLKVSDFGLSKFVQKDSVMRTLCGTPLYVAPEVLITGGREAYTKKVDIWSLGVVLFTCLSGTLPFSDEYGTPAAQQIKKGRFAYGHPSWKSVSQRAKLLINQMLIVDPERRPSIDDVLQSSWLRDAPMLQKAKRLMKLDGMEIEEENFLEPPTKRSRR
# B5: MED19 (protein)
# chain: MMSNYGNMMDSPKSSPHGGGRSPVVARQDSSGTLKTTISLGKTPTIIHTGPFYSMKEPPAKAELTGDKDLMTEYGLHHTLTKFKEKKFKESLASFLQNIPGINDLITHPVENSTLRSVIEKPPIGGKELLPLTPVQLAGFRLHPGPLPEQYRTTYVTPARKHKNKHKKQKHKDGVTTGQESTLLDSAGLETYEKKHKKQKRHEDDKERKKRKKEKKRKKKNQSPEPGVGLLPGGASLGGAAGVMGATSLGSLGGGPGGPGLSSLSASMGPGVVGNMNSFSSSMQMQQQQQMPMQQQQMSSGGLLGSVLGTSGGPGGGGGGGGGGGGGVGGSLLMSQF
# B6: Os-C (protein)
# chain: MGFHMGRQLLLSGFLLVMLQMVTQTQARPQDVITVAGEETEVVIKREGDDDGDDDDSSSEETVEDSEESRRRRREVNTDNTPSARAVIPGEQVVPILLEAILPSVDAAGDRFARSVQFLKNLTPGSELFAVEKNE
# Tests used:
# Experiment in all cases: MAPPIT interaction score (arbitrary units); higher = stronger binary interaction signal, active = hit call of the paper
# [1] = target: Dif; details: pair source set: Lit-BM-16
# [2] = target: Dlc90F; details: MAPPIT configuration: N-N; pair source set: Finley_Y2H
# [3] = target: Mtap; details: MAPPIT configuration: N-N; pair source set: screen_1
# [4] = target: DnaJ-1; details: MAPPIT configuration: N-N; pair source set: Lit-BM-16
# [5] = target: Doa; details: MAPPIT configuration: N-N; pair source set: Finley_Y2H
# [6] = target: Doc1; details: MAPPIT configuration: N-C; pair source set: screen_3
# [7] = target: Dpit47; details: pair source set: RRS
# [8] = target: Vps51; details: MAPPIT configuration: N-N; pair source set: Curagen_high_conf
# 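Note: HEK293T cells with Epo stimulation, STAT-responsive firefly luciferase reporter, fold induction versus unstimulated cells divided by the larger fold induction of two negative controls lacking either bait or prey.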
binder,measurement,setting,value
B1,MAPPIT interaction score,[1]; MAPPIT configuration: N-C,3.09
same,MAPPIT interaction score,[1]; MAPPIT configuration: N-N,1.57
B2,MAPPIT interaction score,[2],0.638
same,MAPPIT interaction score,[3],5.81 (active)
B3,MAPPIT interaction score,[4],-0.321
B4,MAPPIT interaction score,[5],0.00241
B5,MAPPIT interaction score,[6],-0.0798
B6,MAPPIT interaction score,[7]; MAPPIT configuration: N-C,1.62
same,MAPPIT interaction score,[7]; MAPPIT configuration: N-N,0.00721
same,MAPPIT interaction score,[8],-0.071
